# Results published in PubChem BioAssay (NCATS).
# Records with an inconclusive call do not appear. Where a call stands in place of a potency, no number is given. Activity calls are given as the source filed them. Unless noted, calls follow the shape of the dose curve; as a rule, active = well fitted curve in the direction sought with a large enough effect; inconclusive = small, poorly fitted or top-dose-only effect, or another doubt; inactive = no such curve, though single readings can be large; an effect the other way counts as inactive or inconclusive.
# Legend:
# [1] = Nrf2 qHTS screen for inhibitors: Validation (AID 493153; active = well fitted inhibition curve with a large enough effect in the main read-out, with a control signal flat, not every such curve was filed as active); conditions: Potency: luciferase luminescence; viability change: measured here: cytotoxicity max response
# Procedure, shortened: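 Concentration-response on A549 ARE_Fluc reporter cells exposed 18-24 h at 37 C, 5% CO2. Cytotoxicity read first by CellTiter-Fluor fluorescence (Ex 405/Em 525), then Nrf2 inhibition by BugLite luminescence after 15 min.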
# [2] = target: Galactokinase (Homo sapiens) (UniProt P51570); assay: qHTS Validation Assay for Inhibitors of Human Galactokinase (GALK) (AID 493189)
# Chain of Galactokinase (Homo sapiens) (P51570 whole entry, looked up): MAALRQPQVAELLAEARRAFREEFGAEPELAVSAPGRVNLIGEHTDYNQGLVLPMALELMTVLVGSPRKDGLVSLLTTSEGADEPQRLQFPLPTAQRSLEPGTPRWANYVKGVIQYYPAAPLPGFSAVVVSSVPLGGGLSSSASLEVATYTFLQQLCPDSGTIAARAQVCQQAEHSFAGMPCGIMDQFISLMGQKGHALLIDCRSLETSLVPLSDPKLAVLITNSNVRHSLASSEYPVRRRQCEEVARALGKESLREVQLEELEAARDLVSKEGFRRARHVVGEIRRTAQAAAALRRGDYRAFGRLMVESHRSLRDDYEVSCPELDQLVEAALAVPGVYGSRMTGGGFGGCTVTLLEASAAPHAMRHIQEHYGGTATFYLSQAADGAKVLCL
# Procedure, shortened: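 Luminescence from leftover ATP (Kinase-Glo Plus, 10 min) served as read-out after a 1 h room-temperature reaction of 5 nM GALK, 100 uM galactose and 35 uM ATP at pH8.0.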
# [3] = Validation screen for small molecules that induce DNA re-replication in SW480 colon adenocarcinoma cells (AID 504364); also: potency is read from the fitted curve at half-maximal effect
# Procedure, shortened: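 Image-based DNA content read-out: Hoechst stain 40 min, total nuclear fluorescence intensity (ex 405 nm, em 500-530 nm) after 48 h compound exposure of 250 SW480 cells/well at 37 C, 5% CO2, versus DMSO vehicle.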
# [4] = target: Phosphoglycerate kinase, glycosomal (Trypanosoma brucei brucei) (UniProt P07378); assay: qHTS Validation Assay to Find Inhibitors of Phosphoglycerate Kinase (AID 504547)
# Chain of Phosphoglycerate kinase, glycosomal (Trypanosoma brucei brucei) (P07378 whole entry, looked up): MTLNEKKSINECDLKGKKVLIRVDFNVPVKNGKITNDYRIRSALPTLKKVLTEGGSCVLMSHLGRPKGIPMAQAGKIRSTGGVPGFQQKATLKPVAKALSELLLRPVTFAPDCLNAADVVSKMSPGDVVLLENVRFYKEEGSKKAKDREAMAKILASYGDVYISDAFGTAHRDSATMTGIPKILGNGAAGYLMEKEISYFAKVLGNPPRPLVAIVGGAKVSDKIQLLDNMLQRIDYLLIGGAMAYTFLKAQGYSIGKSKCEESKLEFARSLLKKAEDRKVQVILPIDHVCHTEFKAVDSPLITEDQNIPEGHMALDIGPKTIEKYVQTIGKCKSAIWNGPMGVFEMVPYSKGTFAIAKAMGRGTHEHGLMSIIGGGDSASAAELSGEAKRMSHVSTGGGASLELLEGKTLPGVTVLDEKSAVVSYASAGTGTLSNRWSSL
# Procedure, shortened: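 Luminescence end-point (Kinase-Glo Plus, 10 min) after a 60 min room-temperature coupled reaction. GAPDH at 100nM final supplies 1,3-BPG to PGK. Buffer: 100mM TEA pH 7.6, 5mM MgCl2, 0.01% Tween-20. Wells lacking PGK served as controls.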
# [5] = target: phosphoglycerate mutase (Leishmania major) (UniProt Q4Q090); assay: qHTS Validation Assay to Find Inhibitors of Phosphoglycerate Mutase (AID 504548); conditions: Potency: inhibition qHTS;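 also: end-point luminescence from Kinase-GloPlus after the PGAM reaction; series mostly up to about 58 µM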
# Chain of phosphoglycerate mutase (Leishmania major) (Q4Q090 1-553): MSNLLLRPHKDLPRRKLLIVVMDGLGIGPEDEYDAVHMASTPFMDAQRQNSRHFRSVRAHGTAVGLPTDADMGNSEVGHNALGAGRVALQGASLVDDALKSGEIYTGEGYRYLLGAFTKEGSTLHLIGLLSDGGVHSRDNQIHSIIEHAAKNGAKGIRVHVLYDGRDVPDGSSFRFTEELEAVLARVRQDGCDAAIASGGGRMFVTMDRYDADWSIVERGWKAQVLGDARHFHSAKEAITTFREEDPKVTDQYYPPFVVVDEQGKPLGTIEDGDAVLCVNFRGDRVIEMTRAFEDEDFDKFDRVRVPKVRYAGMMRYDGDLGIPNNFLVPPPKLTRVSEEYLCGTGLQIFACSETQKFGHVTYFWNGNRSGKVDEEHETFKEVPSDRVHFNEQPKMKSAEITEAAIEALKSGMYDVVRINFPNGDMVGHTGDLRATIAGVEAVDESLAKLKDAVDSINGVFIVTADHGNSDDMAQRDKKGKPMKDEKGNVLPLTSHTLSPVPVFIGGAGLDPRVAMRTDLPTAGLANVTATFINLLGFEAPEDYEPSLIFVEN
# Procedure, shortened: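 L. major PGAM (1.25nM final) was added to substrate buffer and pinned compound, incubated 45 minutes at room temperature, then Kinase-GloPlus added; luminescence read after 10 minutes. Buffer: 100 mM TEA pH 7.6, 5 mM MgCl2, 0.01% Tween-20.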
# [6] = qHTS for Inhibitors of ATXN expression: Validation of Cytotoxic Assay (AID 588349)
# Procedure, shortened: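 Cytotoxicity counter-screen: ATP-based luminescent viability (CellTiter Glo) after 72 hr exposure of HEK293 cells to a compound titration at 37 degrees C.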
# [7] = qHTS for Inhibitors of ATXN expression: Validation (AID 588378); also: nearly all actives have a fitted effect of over 75% in size; also: potency is read from the fitted curve at half-maximal effect
# Procedure, shortened: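 Cells: HEK293-ATXN2-FFLuc, phenol-red free DMEM, 2 h attachment. Compound pin-transfer, 24 h, 37 degrees C, 5% CO2. CellTiter-Fluor 30 min, Ex405/Em525; Bright-Glo 5 min, luminescence 2 s exposure.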
# [8] = target: Peptidyl-prolyl cis-trans isomerase NIMA-interacting 1 (Homo sapiens) (UniProt Q13526); assay: qHTS Validation Assay to Find Inhibitors of Pin1 (AID 504536; active = well fitted inhibition curve with a large enough effect in the polarisation, with a control signal flat, not every such curve was filed as active; the % refers to the polarisation)
# Chain of Peptidyl-prolyl cis-trans isomerase NIMA-interacting 1 (Homo sapiens) (Q13526 whole entry, looked up): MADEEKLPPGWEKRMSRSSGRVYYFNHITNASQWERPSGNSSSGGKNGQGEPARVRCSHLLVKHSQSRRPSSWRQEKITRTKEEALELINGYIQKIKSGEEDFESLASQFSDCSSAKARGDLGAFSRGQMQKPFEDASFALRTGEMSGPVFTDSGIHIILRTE
# Procedure, shortened: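 Fluorescence polarization competition: compounds (titration) displace HiFluor-488-labeled Pin1-1b peptide from Pin1 (0.3 uM final) in pH 7.5 HEPES buffer with DTT, 10 min at room temperature; %Activity normalized to no-enzyme wells, curves fitted.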
# [9] = target: Ubiquitin carboxyl-terminal hydrolase 1 (Homo sapiens) (UniProt O94782); assay: Inhibitors of USP1/UAF1: Pilot qHTS (AID 504865);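 also: rhodamine fluorescence freed from ubiquitin-rhodamine substrate followed over time; top concentration of the series differs between compounds; nearly all actives have a fitted effect of over 35% in size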
# Chain of Ubiquitin carboxyl-terminal hydrolase 1 (Homo sapiens) (O94782 whole entry, looked up): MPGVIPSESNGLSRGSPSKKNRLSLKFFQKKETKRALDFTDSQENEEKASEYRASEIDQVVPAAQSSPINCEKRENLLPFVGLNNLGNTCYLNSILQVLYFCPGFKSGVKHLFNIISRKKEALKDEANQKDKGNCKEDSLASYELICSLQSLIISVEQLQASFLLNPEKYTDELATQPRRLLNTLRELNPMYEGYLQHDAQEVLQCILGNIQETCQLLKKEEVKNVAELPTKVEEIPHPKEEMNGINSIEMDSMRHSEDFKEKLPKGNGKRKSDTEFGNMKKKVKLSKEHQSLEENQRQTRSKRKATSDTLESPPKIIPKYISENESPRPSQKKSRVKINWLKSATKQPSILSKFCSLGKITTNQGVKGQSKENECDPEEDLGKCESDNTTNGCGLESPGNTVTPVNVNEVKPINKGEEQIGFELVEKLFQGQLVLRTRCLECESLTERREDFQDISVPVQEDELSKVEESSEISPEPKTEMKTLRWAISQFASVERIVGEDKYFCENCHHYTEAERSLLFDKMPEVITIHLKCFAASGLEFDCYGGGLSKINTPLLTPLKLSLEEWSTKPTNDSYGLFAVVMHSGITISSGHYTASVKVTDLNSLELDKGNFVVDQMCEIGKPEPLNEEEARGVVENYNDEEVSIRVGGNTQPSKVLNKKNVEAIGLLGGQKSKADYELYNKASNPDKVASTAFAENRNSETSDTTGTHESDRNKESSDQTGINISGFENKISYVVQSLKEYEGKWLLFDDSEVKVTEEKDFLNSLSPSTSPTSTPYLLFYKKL
# Procedure, shortened: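 1nM USP1/UAF1 + cpd, 15 min RT; start w/ Ub-Rho 150nM final; kinetic FL 480/540 nm, 6 reads q60 s. Buffer 50mM HEPES pH 7.8, 0.5mM EDTA, 1mM TCEP, 0.01% Tween-20, 0.1 mg/ml BSA.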
# [10] = qHTS for Inhibitors of Cell Surface uPA Generation: Validation Assay (AID 493164);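 also: RAW 264.7 macrophage cells exposed to compound for 18 h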
# Procedure, shortened: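 ATP-Lite luminescence read-out: ATP remains high when uPA activity-dependent LF translocation into the cytoplasm is blocked. RAW 264.7 cells, 18 h compound exposure at 37 C; 7-point titration, 2.45 nM to 38.3 uM final.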
# [11] = target: DNA dC->dU-editing enzyme APOBEC-3G (Homo sapiens) (UniProt Q9HC16); assay: qHTS for inhibitors of Vif-A3G interactions: Validation (AID 588379)
# Chain of DNA dC->dU-editing enzyme APOBEC-3G (Homo sapiens) (Q9HC16 whole entry, looked up): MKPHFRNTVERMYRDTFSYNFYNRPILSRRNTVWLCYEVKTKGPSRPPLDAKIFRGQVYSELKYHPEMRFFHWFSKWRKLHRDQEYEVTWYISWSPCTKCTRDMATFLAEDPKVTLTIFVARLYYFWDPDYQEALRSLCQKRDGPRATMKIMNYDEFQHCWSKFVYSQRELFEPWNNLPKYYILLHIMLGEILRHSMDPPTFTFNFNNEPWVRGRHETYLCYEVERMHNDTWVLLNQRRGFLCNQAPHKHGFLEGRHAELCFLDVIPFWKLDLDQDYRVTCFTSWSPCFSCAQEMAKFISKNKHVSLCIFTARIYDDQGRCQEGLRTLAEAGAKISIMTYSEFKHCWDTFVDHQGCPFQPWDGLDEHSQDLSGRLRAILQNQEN
# Procedure, shortened: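 Yellow fluorescence (Ex 488, Em 500-530) of Vif-coexpressing HeLa A3G-eYFP cells, scanned by Acumen cytometer, reports blocked A3G degradation. Cells plated at 700/well overnight at 37 deg C before compound addition, then a further overnight compound incubation at 37 deg C.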
SMILES,Potency [1],viability change [1],Potency [2],Potency [3],Potency [4],Potency [5],Potency [6],Potency [7],Potency [8],Potency [9],outcome [10],Potency [11]
NC1CCN(O)C1=O (stereo unspecified),inactive,4.05%,inactive,inactive,inactive,inactive,inactive,inactive,,,,
CC(N)=NCCCC[C@@H](N)C(=O)O,inactive,-0.552%,inactive,inactive,inactive,inactive,inactive,inactive,inactive,inactive,,
CCCCCCCCCC[Si](C)(C)CCC(=O)NC(Cc1ccc(C)cc1)c1ccccc1 (stereo unspecified),inactive,-1.11%,inactive,inactive,inactive,inactive,inactive,inactive,inactive,inactive,,
c1ccc2c(c1)CCC[C@H]2Nc1nc2ccccc2[nH]1,inactive,-8.96%,,,inactive,inactive,inactive,inactive,inactive,inactive,,
NC1(C(=O)O)CCc2cc(C(=O)O)ccc21 (stereo unspecified),inactive,-0.824%,inactive,inactive,inactive,inactive,inactive,inactive,,inactive,,
c1ccc(C2CN3CCSC3=N2)cc1 (stereo unspecified),inactive,5.53%,inactive,inactive,inactive,inactive,inactive,inactive,inactive,inactive,,
C=C1C[C@@]23CC[C@H]4[C@@](C)(CCC[C@@]4(C)C(=O)OC4OC(CO)C(O)C(O)C4O)[C@@H]2CC[C@]1(OC1OC(CO)C(O)C(O)C1OC1OC(CO)C(O)C(O)C1O)C3 (stereo partly specified),inactive,-3.06%,,,inactive,inactive,inactive,inactive,,inactive,inactive,
CN(C)CCC(c1ccc(Br)cc1)c1ccccn1 (stereo unspecified),inactive,3.82%,inactive,inactive,inactive,inactive,inactive,,inactive,,,
NOCC(=O)O,inactive,18.2%,inactive,inactive,,inactive,inactive,inactive,inactive,inactive,,
CNc1cc(NS(=O)(=O)c2ccc(N)cc2)nc(NC)n1,inactive,6.74%,inactive,inactive,inactive,inactive,inactive,inactive,inactive,inactive,,
Cc1cccc(C(=O)NCN2CCN(c3ccccc3C#N)CC2)c1,,,inactive,inactive,inactive,inactive,inactive,inactive,inactive,inactive,inactive,inactive
CC(C)NC[C@H](O)COc1cccc2ccccc12,inactive,-4.73%,,,,,inactive,,inactive,inactive,,inactive
CCCCCCCCCCCCCCCCCCOC[C@H](COP(=O)([O-])OCC[N+](C)(C)C)OC,,,inactive,inactive,inactive,inactive,,inactive,inactive,inactive,inactive,
Nc1nc2[nH]c(=O)cnc2c(=O)[nH]1,,,inactive,inactive,inactive,inactive,inactive,inactive,inactive,inactive,inactive,
NCCCNCCCCNCCCN,,,inactive,inactive,inactive,inactive,inactive,inactive,inactive,,inactive,inactive
COc1ccccc1N1CCN(CCN(C(=O)c2ccc(F)cc2)c2ccccn2)CC1,,,inactive,inactive,inactive,inactive,inactive,inactive,inactive,inactive,inactive,
CC#CCOC(=O)c1c(C)nc2sc3c(c2c1N)CCC(O)C3 (stereo unspecified),,,inactive,inactive,inactive,inactive,inactive,inactive,inactive,inactive,inactive,
CC1CNCCN1S(=O)(=O)c1cccc2cnccc12 (stereo unspecified),,,inactive,inactive,inactive,inactive,,22.4 µM (active),inactive,inactive,inactive,
Nc1ccc2c3c(cccc13)C(=O)NC2=O,,,inactive,inactive,inactive,inactive,inactive,inactive,,,inactive,
CCC1(O)CC2CN(CCc3c([nH]c4ccccc34)[C@@](C(=O)OC)(c3cc4c(cc3OC)N(C)C3[C@]45CCN4CC=C[C@@](CC)([C@@H](OC(C)=O)[C@]3(O)C(=O)OC)[C@H]45)C2)C1 (stereo partly specified),,,inactive,0.0206 µM (active),inactive,inactive,,,,inactive,inactive,
C=CC1(C)CC(=O)C2(O)C(C)(O1)C(OC(C)=O)C(O)C1C(C)(C)CCC(O)C12C (stereo unspecified),,,inactive,inactive,inactive,inactive,inactive,,inactive,inactive,inactive,
Cc1ccc2c(c1)C(N1CCN(C)CC1)=Nc1cccnc1N2,,,inactive,inactive,inactive,inactive,inactive,,inactive,,inactive,
